# Data taken from the supplement of paper PMC13380429.
# Test system: Vero E6 infected with SARS-CoV-2
# Assay: inhibition of SARS-CoV-2 cytopathic effect; higher = more antiviral protection, active = above 15
# Details: 48 h
Compound,inhibition of SARS-CoV-2 cytopathic effect (1 nM),inhibition of SARS-CoV-2 cytopathic effect (8.33 nM),inhibition of SARS-CoV-2 cytopathic effect (100 nM),inhibition of SARS-CoV-2 cytopathic effect (833.33 nM),inhibition of SARS-CoV-2 cytopathic effect (10000 nM)
CCCC(=O)OCOC(=O)C1=C(C)NC(C)=C(C(=O)OC)C1c1cccc(Cl)c1Cl (stereo not given) [cleviprex],3.04% (inactive),3.86% (inactive),2.92% (inactive),0.61% (inactive),4.07% (inactive)
CC1=C(C(=O)OC2CCCCC2)C(c2ccc([N+](=O)[O-])cc2)C2=C(CC(C)(C)CC2=O)N1 (stereo not given),-1.14% (inactive),-1.2% (inactive),-1.86% (inactive),1.14% (inactive),23.1% (active)
O=C(c1ccc(C(=O)N2CCC(N3CCCC3)CC2)c(Nc2ccccc2)c1)N1CCC(N2CCCC2)CC1,0.43% (inactive),-1.56% (inactive),0.31% (inactive),-4.9% (inactive),-1.44% (inactive)
C[C@@]12CC[C@@H]3[C@@](CC[C@H]4[C@@]3(C)CCC[C@@]4(C)C(=O)O)(CC1=O)C2 [isosteviol],-1.01% (inactive),3.07% (inactive),-0.69% (inactive),0.69% (inactive),1.55% (inactive)
Oc1ccc(-c2nc3cc(O)cc(Br)c3o2)cc1,0.68% (inactive),1.49% (inactive),2.09% (inactive),4.89% (inactive),2.95% (inactive)
Nc1nc2c(ncn2COC(CO)CO)c(=O)[nH]1 [ganciclovir],0.29% (inactive),0.09% (inactive),2.75% (inactive),-1.42% (inactive),-1.71% (inactive)
CC(C)(C)c1ccc(CN(Cc2cccc(OCC(=O)O)c2)S(=O)(=O)c2cccnc2)cc1 [evatanepag],-1.15% (inactive),-0.63% (inactive),-1.94% (inactive),-1.15% (inactive),-2.53% (inactive)
